Data as given in PubChem BioAssay (NCATS).
Where “and” joins values, the source holds several entries; their conditions need not be identical. Equal values may be shown once. Results filed as inconclusive are left out. Calls of active or inactive are those of the source. Unless noted, calls come from the whole dose curve.

Experiments:
[1] = qHTS Assay for Lipid Storage Modulators (AID 1519); settings: Drosophila S3 cells, BODIPY lipid droplet/cell ratio, laser cytometry, cells loaded with oleic acid; for activity change, negative = inhibition: % is set by controls: 0 for no effect and ±100 for the full control effect
Outline: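 Cells seeded at 5,000 per well were treated with compounds over a concentration series and loaded with oleic acid (400 uM, as added). Lipid droplet fluorescence (488 nm excitation, 500-530 nm channel) was read by laser-scanning cytometry and normalized to 20 uM Triacsin C.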

[2] = molecular target: Alpha-galactosidase A (Homo sapiens) (UniProt P06280); assay: Counterscreen for Glucocerebrosidase Inhibitors: qHTS Assay for Human alpha-Galactosidase at pH 4.5 (AID 992; active = well fitted curve in the direction sought with a large enough effect; an effect the other way counts as inactive or inconclusive; note: 0% is about no effect); settings: purified enzyme, fluorogenic substrate; series mostly up to 76.9 µM
Outline: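 Human enzyme (2 nM) with 80 uM 4-methylumbelliferyl alpha-D-galactopyranoside in 50 mM citric acid, 0.005% Tween-20, pH 4.5, 20 min at room temperature. Compounds 0.7 nM–77 uM; fluorescence Ex 365/Em 440 after pH 10 stop; AC50 from Hill fits.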

[3] = molecular target: DNA repair nuclease/redox regulator APEX1 (Homo sapiens) (UniProt P27695); assay: qHTS Validation Assay for Inhibitors of the Human Apurinic/apyrimidinic Endonuclease 1 (APE1) (AID 1705; active = well fitted curve in the direction sought with a large enough effect; an effect the other way counts as inactive or inconclusive; note: potency is the fitted concentration of half-maximal effect); settings: purified APE1 endonuclease activity, fluorescence, titration; series mostly up to 57.1 µM
Outline: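 Activity read as rising fluorescence (598 nm emission, 525 nm excitation) from incision of a TAMRA/BHQ-2 duplex carrying a THF abasic site (50 nM). Compound and enzyme sat 15 min at RT before substrate start; signal change between first and third 60-s reads.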

[4] = Counterscreen for APE1 Inhibitors: Fluorescent Dye Displacement Validation Assay (AID 1707; active = well fitted curve in the direction sought with a large enough effect; an effect the other way counts as inactive or inconclusive;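 note: plate controls were ThO with dsDNA and no compound for no effect and ThO without dsDNA for full effect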); settings: fluorescent dye displacement from DNA; series mostly up to 57.1 µM
Outline: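 Thiazole Orange (250 nM) bound to 50 nM TAMRA-labelled dsDNA with tetrahydrofuran abasic site; displacement by DNA-binding compounds lowers fluorescence. Buffer 50 mM Tris-HCl pH 7.5, 50 mM NaCl, 2 mM MgCl2, 0.01% Tween-20; endpoint read at 480/540 nm.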

[5] = measured here: cell count channel max response
[6] = measured here: lipid channel max response

Sequence of Alpha-galactosidase A (Homo sapiens) (P06280 whole entry, looked up): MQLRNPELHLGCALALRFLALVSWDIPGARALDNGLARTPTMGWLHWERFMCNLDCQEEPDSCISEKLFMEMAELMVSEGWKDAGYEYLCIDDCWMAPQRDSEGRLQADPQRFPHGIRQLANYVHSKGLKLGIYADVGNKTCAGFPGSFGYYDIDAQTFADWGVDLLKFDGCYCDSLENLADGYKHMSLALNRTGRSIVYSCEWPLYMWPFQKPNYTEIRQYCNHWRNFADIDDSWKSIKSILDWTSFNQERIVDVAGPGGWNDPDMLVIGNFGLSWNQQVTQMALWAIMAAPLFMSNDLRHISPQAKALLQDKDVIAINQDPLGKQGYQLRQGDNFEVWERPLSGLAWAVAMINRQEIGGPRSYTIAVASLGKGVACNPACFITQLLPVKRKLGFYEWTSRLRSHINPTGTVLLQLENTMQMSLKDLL
Sequence of DNA repair nuclease/redox regulator APEX1 (Homo sapiens) (P27695 whole entry, looked up): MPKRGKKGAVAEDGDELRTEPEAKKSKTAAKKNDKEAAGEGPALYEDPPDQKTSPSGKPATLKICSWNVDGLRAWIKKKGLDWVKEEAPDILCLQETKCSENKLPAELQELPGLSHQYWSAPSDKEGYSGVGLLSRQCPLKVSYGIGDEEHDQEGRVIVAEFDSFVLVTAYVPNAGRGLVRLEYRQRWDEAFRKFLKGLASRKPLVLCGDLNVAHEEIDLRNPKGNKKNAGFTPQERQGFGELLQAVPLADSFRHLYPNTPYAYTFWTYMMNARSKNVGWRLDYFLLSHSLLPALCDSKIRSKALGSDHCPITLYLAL

SMILES	activity change, negative = inhibition ([1]; at 25.7 µM (top of the series))	max response [1, 5]	max response [1, 6]	activity change, negative = inhibition ([1]; at 57.5 µM (top of the series))	outcome [2]	Potency [3]	outcome [4]
CCN1CCC[C@H]1CNC(=O)c1c(OC)ccc(Br)c1OC	-6.61% (inactive)	-13.5%	-15.4%	–	–	–	–
OC(CCN1CCCCC1)(c1ccccc1)c1ccccc1	-4.82% (inactive)	1.42% and 9.61%	-4.61% and 14.1%	3.44% (inactive)	–	–	–
Cc1c(N(C)CS(=O)(=O)O)c(=O)n(-c2ccccc2)n1C	0.216% (inactive)	-6.35% and 7.26%	-5.13% and 21%	9.06% (inactive)	–	–	–
Cc1cc(=O)n(-c2ccccc2)n1C	1.11% (inactive)	-1.15% and 10.6%	1.09% and 14.3%	0.266% (inactive)	–	–	–
O=C1c2ccccc2C(=O)C1c1ccccc1	-0.708% (inactive)	-13.1% and 15.4%	-14% and 33.1%	10.4% (inactive)	–	–	–
CC(C)NC[C@@H](O)COc1cccc2ccccc12	-1.02% (inactive) and 0.265% (inactive) and -0.0202% (inactive)	-4.01% [middle of 4 runs]	-1.83% [middle of 4 runs]	2.8% (inactive)	inactive	5.01 µM (active)	inactive
CCCCOc1ccc(OCCCN2CCOCC2)cc1	-0.243% (inactive)	-13.4%	-13.4%	–	–	–	–
CC(=O)Nc1c(I)cc(I)c(C(=O)O)c1I	–	5.35%	12.7%	5.69% (inactive)	–	–	–
Cc1ccnc(NS(=O)(=O)c2ccc(N)cc2)n1	2.4% (inactive)	-11% and -0.764%	-8.59% and 9.99%	7.92% (inactive)	–	–	–
O=C(CCCN1CCC(O)(c2ccc(Br)cc2)CC1)c1ccc(F)cc1	-4.42% (inactive)	-5.85%	-9.42%	–	–	–	–
CC(C)(CO)[C@@H](O)C(=O)NCCCO	–	21.8%	22.3%	2.51% (inactive)	–	–	–
CCCCc1nc(Cl)c(CO)n1Cc1ccc(-c2ccccc2-c2nn[nH]n2)cc1	–	13.8%	25.7%	9.33% (inactive)	–	–	–
CN(C)CC/C=C1\c2ccccc2Sc2ccc(Cl)cc21	-2% (inactive)	-15.8% and 5.25%	-14.2% and 16.4%	8.38% (inactive)	–	–	–
CN=C(NC#N)NCCSCc1csc(N=C(N)N)n1	–	-6.42%	-3.26%	3.24% (inactive)	–	–	–
CCN(CC)CCOC(=O)C(c1ccccc1)C1CCCCC1 (centres undefined)	–	11.2%	13.6%	-0.866% (inactive)	–	–	–
COc1ccc(CCN2CCC(Nc3nc4ccccc4n3Cc3ccc(F)cc3)CC2)cc1	-7.48% (inactive)	-13.7% and 8.29%	-24.1% and 21%	12.8% (inactive)	–	–	–
CCCCCCCCCCCCCCCCOP(=O)([O-])OCC[N+](C)(C)C	–	14.5%	23.7%	6.36% (inactive)	–	–	–
CC(=O)N(O)CCCCCNC(=O)CCC(=O)N(O)CCCCCNC(=O)CCC(=O)N(O)CCCCCN	-1.65% (inactive)	-10.2% and 15.7%	-12.1% and 27.1%	6.43% (inactive)	–	–	–
O=C(COc1ccc(Cl)cc1)N1CCN(Cc2ccc3c(c2)OCO3)CC1	1.24% (inactive)	-6.27%	-4.72%	–	–	–	–
